According to PubChem BioAssay (NCI):
The panel holds about 83,000 compounds, 20% with a hit somewhere; the sample as a whole holds those more often.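 Method: cells in 96-well plates; compound added at one concentration; 48 h incubation; percent growth measured; values under 10 scored active.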 Values without a mark were called inactive. The source made the active and inactive calls.

Columns and labels:
Experiment in all cases: NCI-60 one-dose screen, 48 h (100 = growth as untreated, 0 = no growth, -100 = all killed)
Conditions in all cases: 10 µM unless noted
[1] = test system: NCI-H23 lung
[2] = test system: NCI-H226 lung
[3] = test system: NCI-H322M lung
[4] = test system: HOP-62 NSCLC
[5] = test system: NCI-H460 lung
[6] = test system: HOP-92 NSCLC
[7] = test system: NCI-H522 lung
[8] = test system: A549/ATCC NSCLC
[9] = test system: 786-0 renal
[10] = test system: COLO 205 colon
[11] = test system: DU-145 prostate
[12] = test system: K-562 leukemia
[13] = test system: MALME-3M melanoma
[14] = test system: MDA-MB-231 breast
[15] = test system: RXF 393 renal
[16] = test system: SF-268 CNS
[17] = test system: SF-295 CNS
[18] = test system: SF-539 CNS
[19] = test system: UACC-257 melanoma
[20] = test system: M14 melanoma

Row | SMILES | growth [1] | growth [2] | growth [3] | growth [4] | growth [5] | growth [6] | growth [7] | growth [8] | growth [9] | growth [10] | growth [11] | growth [12] | growth [13] | growth [14] | growth [15] | growth [16] | growth [17] | growth [18] | growth [19] | growth [20]
1 | CN(C)CCCNC(=O)c1cc(NC(=O)c2cc(NC(=O)c3ccc(C#Cc4ccccc4)cc3)cn2C)cn1C | -42.7% (active) | 4.56% (active) | 38.9% | 8.16% (active) | -28.9% (active) | -26% (active) | -95.3% (active) | -14.8% (active) | -86.9% (active) | -74.9% (active) | 18.2% | -54.9% (active) | -95.8% (active) | -68.8% (active) | -37.7% (active) | 18.1% | -91.8% (active) | -84.1% (active) | 43.8% | -79.8% (active)
2 | O=C1/C(=C/C2=Cc3ccccc3OC2)SC(=S)N1c1ccccc1F | 103% | 101% | 105% | 101% | 121% | 61.6% | 92.6% | 96.7% | 87.4% | 116% | 108% | 92.4% | 96.2% | 97.2% | 109% | 122% | 96.9% | 97.6% | 107% | 
3 | CCCCCCCCOc1cccc(S(=O)(=O)Nc2ccc(C)cc2C(=O)O)c1 | 96.3% | 98.4% | 94.5% | 99.8% | 98.4% | 80.1% | 86.5% | 84.2% | 99.4% | 112% | 102% | 83.8% | 96% | 105% | 107% | 99.2% | 90% | 97.6% | 96.7% | 100%
4 | COc1ccc(CCC2c3c(cc4c(c3OC)OCO4)CCN2C)cc1 (configuration not stated) | -48.6% (active) | -59.3% (active) | 0.952% (active) | -30.2% (active) | -89.7% (active) | -30% (active) | -81% (active) | 9.85% (active) | -67.1% (active) | -73.1% (active) | 5.2% (active) | 3.01% (active) | -98.4% (active) | -80.8% (active) | -35% (active) | 10.2% | -65.2% (active) | -99.9% (active) | -65.7% (active) | 
5 | COc1ccc(N2N=C(c3ccc4c(c3)OCO4)CC2c2cccc(NC(=O)CCNS(=O)(=O)c3ccc(Cl)cc3)c2)cc1 (configuration not stated) | 32.6% | 30.8% | 51.8% | 50.2% | 22.3% | 32% | -80.7% (active) | 33.4% | 43% | 29.2% | 39.7% | 9.67% (active) | 18.7% | -5.89% (active) | 4.88% (active) | 32.8% | 10.7% | 38.2% | 49.2% | 29.5%
6 | Cn1cc(-c2nc(N)nnc2-c2c[nH]c3ccc(F)cc23)c2cccnc21 | 35.2% | 38% | 56.2% | 20% | 11.6% | 46.5% | 36.6% | 43.8% | 52.5% | 53.5% | 49.9% | 30.2% | 64.5% | 22% | 60.5% | 34% | 15.8% | 40.8% | 61.9% | 
7 | O=C(c1ccc(Cl)cc1)c1ccc(OCCCN2CCN(c3ccncc3)CC2)cc1 | 38.4% | 49.4% | 82.1% | 38.7% | 48.6% | 14.9% | 52.6% | 55.5% | 33.5% | -49.7% (active) | 62.1% | 1.45% (active) | -54.1% (active) | 17.2% | 32.8% | 73.2% | 17.6% | 16.7% | 42.4% | -36.2% (active)
8 | COc1ccc(C(SCCNCc2cc(N(C)C)ccn2)(c2ccccc2)c2ccccc2)cc1 | -10.7% (active) | 15.1% | 27.5% | 10.9% | -58.6% (active) | -16.5% (active) | -20.6% (active) | 10.1% | -23.1% (active) | -78% (active) | 7.05% (active) | -28.5% (active) | -91.4% (active) | -33.4% (active) | -21.4% (active) | 22.1% | -58.8% (active) | -93% (active) | -20.9% (active) | -46.3% (active)
